Where “and” joins values, the source holds several entries; their conditions need not be identical. Equal entries are not always repeated. The whole screen tested about 310,000 compounds, of which about 11,000 (3.5%) were called active. About 4% were inconclusive and are not listed. The full list was thinned out, with actives kept by preference. A structure can be active in one record and inactive in another. Values without a mark were called inactive. Calls follow the shape of the dose curve; as a rule, active = well fitted inhibition curve with a large enough effect; inconclusive = small, poorly fitted or top-dose-only effect, or another doubt; inactive = no such curve, though single readings can be large or run the other way.
Molecular target: 4'-phosphopantetheinyl transferase ffp (Bacillus subtilis) (UniProt Q9F4F7)
Assay: qHTS Assay for Inhibitors of Bacillus subtilis Sfp phosphopantetheinyl transferase (PPTase);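 also: the enzyme is Sfp with the accession as filed and its product quenches rhodamine fluorescence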;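 as to largest response in the series, negative = inhibition: 0% = enzyme reaction without inhibitor and -100% = no enzyme wells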
Settings: Biochemical Sfp PPTase activity
Description: Assay Submitter: Michael Burkart, University of California, San Diego
Screening Center PI: Austin, C.P.
Screening Center: NIH Chemical Genomics Center [NCGC]
The covalent attachment of a phosphopantetheinyl (4'-PP) arm to a variety of synthases and other proteins is a key posttranslational protein modification. The 4'-PP is installed on the proteins post-translationally from coenzyme A (CoA) on a conserved serine residue by action of phosphopantetheinyl transferase (PPTase) enzymes. Phosphopantetheinylation is essential for synthase activity, and removal of the PPTase gene precludes natural product synthesis in microorganisms, or in the case of fatty acid biosynthesis, renders the organism unviable. PPTase enzymes belong to a distinct structural superfamily. Within bacteria, these enzymes are grouped into two classes based upon primary structure, the AcpS-Type and Sfp-Type PPTases.
Sfp-type PPTases, corresponding to an activator of surfactin production in Bacillus subtilis, are responsible for modifying type I polyketide and nonribosomal peptide synthases of prokaryotes. Sfp-type PPTases are responsible for the activation of a variety of pathogen-associated virulence factors. Among these compounds are toxins such as mycolactone from Mycobacterium ulcerans, siderophores such as vibriobactin from Vibrio cholerae or mycobactin from Mycobacterium tuberculosis, as well as the mycolic acids which form the waxy cell wall of Mycobacteria. The biosyntheses of these natural products are considered attractive targets for drug design.
In search of small molecule Sfp-PPTase inhibitors, a fluorescence quenching assay was developed for detection of Bacillus subtilis Sfp-PPTase enzymatic activity in a miniaturized high-throughput format. The consensus ybbr acceptor peptide […] was N-terminally labeled with Black Hole Quencher-2 (BHQ-2) and used in combination with rhodamine-labeled coenzyme A as a co-substrate.
Inhibition of Sfp-PPTase was detected by recording the fluorescence intensity change over a 30-minute reaction period at a 525 nm excitation and 598 nm emission. Reagents were supplied by Michael Burkart and Timothy Foley, University of California at San Diego.
This BioAssay deposition is for validation of the developed Sfp-PPtase assay.
Assay Buffer: 50 mM Hepes-Na pH 7.6, 10 mM MgCl2, 0.01% Nonidet P-40, and 0.01% BSA.
3 uL of Sfp-PPTase enzyme (final concentration 15 nM) and 1 uL of substrate mixture (final concentration for rhodamine-CoA and BHQ-2-YbbR 5 uM and 12.5 uM, respectively) dispensed in columns 1, 2, 5 - 48. Columns 1 and 2 used to generate neutral control (uninhibited reaction)
Three uL of reagents, consisting of buffer (in columns 3 and 4 as negative control) and Sfp-PPTase (in columns 1, 2, 5 - 48) were dispensed into 1,536-well Greiner black solid bottom plate. Compounds (23 nL) were transferred via Kalypsys pintool equipped with 1,536-pin array. The plate was incubated for 15 min at room temperature, followed by the addition of 1 uL substrate to start the reaction. The plate was then centrifuged at 1000 rpm for 15 seconds, and the fluorescence intensity recorded on a ViewLux High-throughput CCD imager (Perkin-Elmer) using standard BODIPY optics (525 nm excitation and 598 nm emission). The plate was then incubated for 30 minutes, and a second read on the ViewLux was performed. The fluorescence intensity difference over the 30-minute period was used to calculate the respective reaction rate for each well.
Potency is read from the fitted curve at half-maximal effect.

| SMILES | Potency | largest response in the series, negative = inhibition |
| --- | --- | --- |
| CN[C@@H]1C[C@H]2O[C@@](C)([C@@H]1OC)n1c3ccccc3c3c4c(c5c6ccccc6n2c5c31)C(=O)NC4 |  | 0.89% and -25.9% |
| CC[C@@H]1CN2CC[C@@H]1C[C@H]2[C@H](O)c1ccnc2ccc(OC)cc12 |  | 6.78% |
| CCCCCCCCCCCCN=C(N)N |  | -27% |
| CCOP(=S)(OCC)C(O)CCCCCn1c(=O)c(F)cn(C2CCCO2)c1=O (stereo not drawn) |  | 8.97% |
| Cc1cc(C=C2C(=O)NC(=O)NC2=O)c(C)n1-c1ccncc1 | 56.2 µM (active) |  |
| C[C@@H]1C[C@H]2CC[C@H](O2)[C@H](C)C(=O)O[C@@H](C)C[C@@H]2CC[C@@H](O2)[C@@H](C)C(=O)O[C@H](C)C[C@H]2CC[C@H](O2)[C@H](C)C(=O)O[C@@H](C)C[C@@H]2CC[C@@H](O2)[C@@H](C)C(=O)O1 |  | 6.1% |
| OC(Cn1c2ccccc2c2ccccc21)C[n+]1ccccc1 (stereo not drawn) |  | 4.01% |
| CCCCC/C=C\C/C=C\C/C=C\C=C\[C@H](CCCC(=O)O)OO |  | 1.29% and 7.78% |
| CN(C)[C@@H]1C(=O)C(C(N)=O)=C(O)[C@@]2(O)C(=O)C3=C(O)c4c(O)cccc4[C@@](C)(O)C3CC12 (stereo partly drawn) |  | -6.86% |
| O=C1NC(=O)C(CCc2ccccn2)(Cc2cccc(Cl)c2Cl)C(=O)N1c1ccc(Br)cc1 (stereo not drawn) |  | 4.65% |
| N[C@H](C(=O)O)c1cc(=O)[nH]o1 |  | 2.79% |
| CCN1C[C@@]2(COC)CC[C@H](OC)[C@]34[C@@H]1[C@]1(OCO[C@@]15C[C@@H](OC)C1C[C@H]3[C@H]5[C@@H]1OC)[C@H](O)[C@@H]24 |  | 4.99% |
| CCOC(=O)c1c(N)n(Cc2ccccc2)c2nc3ccccc3nc12 |  | 13.5% |
| O=Cc1cn(Cc2ccc(F)cc2Cl)c2ccccc12 |  | 0.0934% |
| c1ccc(CN2CC[C@@]3(CCCNC3)C2)cc1 |  | 1.98% |
| O=C1NC(=O)N(Cc2ccco2)C(=O)/C1=C\c1ccc(-c2ccc(F)cc2)o1 | 31.6 µM (active) |  |
| Cc1cccc([C@H](C)c2cnc[nH]2)c1C |  | 9.27% |
| O=C(O)C1CSC(c2cccnc2)N1 (stereo not drawn) | 56.2 µM (active) |  |
| CC(=O)Oc1ccccc1C(=O)Nc1ncc([N+](=O)[O-])s1 | 50.1 µM (active) | -19.7% |
| CCCCC/C=C\C/C=C\C/C=C\CCCCCCC(=O)NCCO |  | -6.26% and -18.5% and 24.4% |
| C[N+]12CN3CN(CN(C3)C1)C2 |  | 12.8% |

| SMILES | Potency | largest response in the series, negative = inhibition |
| --- | --- | --- |
| CCOC(=O)C1(CCc2ccccc2)CCN(Cc2ccco2)CC1 |  | -10.9% |
| O=C(NC(c1ccc(Cl)cc1)P(=O)(Oc1ccccc1)Oc1ccccc1)OCc1ccccc1 (stereo not drawn) |  | 19.5% |
| Cc1ccc(-n2c(C)cc(/C=C3\C(=O)NC(=O)N(C)C3=O)c2C)cc1C |  | -19.1% |
| CC[N+]1(CCOC(=O)C(O)(c2ccccc2)c2ccccc2)CCCCC1 |  | 12% |
| COC1=C[C@]23CCCN2CCc2cc4c(cc2[C@@H]3[C@@H]1O)OCO4 |  | 1.35% |
| Cc1ccc(-c2nn(CCC#N)cc2C(=O)O)cc1C |  | 25.7% |
| COC(=O)c1ccc2[se]c(CC3CCCCC3)c(I)c2c1 |  | -1.34% |
| N#CC(C#N)=Cc1cc(O)c(O)c([N+](=O)[O-])c1 |  | -27.4% and 8.16% |
| COc1ccccc1N1CCN(C(CNC(=O)Oc2ccccc2)c2cccnc2)CC1 (stereo not drawn) |  | 2.8% |
| CCCCCCN=C(CC)c1c(O)n(CCCC)c(=O)[nH]c1=O |  | -9.2% |
| CN(C)CC1Oc2ccccc2OC1(O)c1ccccc1 (stereo not drawn) | 39.8 µM (active) |  |
| CC(=O)c1c(O)n(C2CCCCCC2)c(=O)[nH]c1=O |  | 6.22% |
| CCCCC/C=C\C/C=C\C/C=C\C/C=C\CCCCCC(=O)NCCO | 25.1 µM (active) | -11.4% and -19.7% and 32% |
| C[C@H]1CC[C@@]2(NC1)O[C@@H]1C[C@H]3[C@@H]4CC=C5C[C@@H](O)CC[C@]5(C)[C@@H]4CC[C@]3(C)[C@@H]1[C@@H]2C |  | 7.1% |
| CCOP(=O)(OCC)C(O)c1ccc(OC)cc1OC (stereo not drawn) |  | 9.04% |
| CCN1C[C@]2(COC)C(O)C[C@H](OC)[C@@]34C5C[C@]6(O)C(OC)C(O)[C@](OC(C)=O)(C5C6OC(=O)c5ccccc5)C(C(OC)C23)C14 (stereo partly drawn) |  | 5.25% |
| Cc1ccc(S(=O)(=O)N(C)c2ccc(C(=O)NCC3(N(C)C)CCCCC3)cc2)cc1 |  | 13.3% |
| Cc1ccc(N(C)C(=O)Oc2cccc3ccc(C)nc23)cc1 |  | 4.73% |
| c1ccc(CCCCN2CCC(c3ccccc3)CC2)cc1 |  | -6.46% and 2.8% |
| O=C(N/N=C/c1ccc([N+](=O)[O-])o1)c1cc([N+](=O)[O-])cc([N+](=O)[O-])c1O |  | -16.6% |
